High-throughput results (PubChem BioAssay)
MITF TRPM1 inh – reduces MITF-dependent TRPM1 promoter luciferase signal; SK-MEL-5 TRPM1 promoter luciferase, 24 h; inhibition, % at 12.5 µM; 330,000 tested, 0.83% active;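 active = mean inhibition across replicates of 60% or more, whatever share of single replicates reaches that level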
HIF-2a inh – HIF-2a inhibition | AID 624352 | 786-0 RCC cells HIF-2a reporter, luciferase luminescence, overnight | 360,000 tested, 0.72% active | inhibition, % at 18.8 µM;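 active = inhibition of the luminescence signal of 40% or more relative to plate controls, in a single-dose primary screen at 18.75 µM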
EBV LMP1 NFkB – Epstein-Barr LMP1 NF-kappaB reporter inhibition; LMP1-induced NF-kappaB luciferase reporter cells, luminescence; inhibition, % at 12.5 µM; 350,000 tested, 0.69% active; AID 504558; in the data active = inhibition above about 41%;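 note: 0% = neutral control wells and 100% = reference inhibitor control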
Shn3 3UTR inh – reduces Shn3 3'UTR luciferase signal in osteoblasts; Clone20 osteoblast Shn3 3'UTR firefly luciferase, 24 h; inhibition, % at 12.5 µM; 360,000 tested, 0.52% active; AID 588674;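 active = mean inhibition of at least 75% with every replicate also reaching 75%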;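 note: 0% = median of neutral control wells and 100% = pilot-screen positive control compound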
TWEAK Fn14 block – TWEAK-Fn14 signaling inhibition; TWEAK-stimulated Fn14 reporter cells, luciferase luminescence, 8 h; AID 1159606; 360,000 tested, 2% active; inhibition, % at 10 µM; in the data active = inhibition above about 50%
TROY signal inh – blocks TROY-dependent signaling in reporter cells. inhibition, % at 10 µM. AID 1347056. 360,000 tested, 0.98% active. Q293 LMP1-TROYcd NF-kB luciferase reporter, 4 h;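 active = compounds whose plate-normalised and pattern-corrected inhibition of the luciferase reporter signal at the single screening dose is 50% or more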
* hit, by the source's call; ? = inconclusive; . = no result given. In the library only some 3.4% were active in any assay of this set; here they are far more common.

SMILES | MITF TRPM1 inh | HIF-2a inh | EBV LMP1 NFkB | Shn3 3UTR inh | TWEAK Fn14 block | TROY signal inh
O=C(CCCN1C(=O)C(=Cc2ccc3c(c2)OCO3)SC1=S)Nc1ccc(C(=O)O)c(O)c1 | . | 51* | . | -1 | -49 | 8
CCCCN1CC(COCc2ccccc2)Oc2cccc(Oc3cc(C)c(C)c(C)c3)c2S1(=O)=O (centres undefined) | 13 | 14 | 8 | 90* | 14 | -3
COc1ccc(-c2coc3c(C(=O)Nc4cc(OC)c(OC)c(OC)c4)cccc23)c(C)c1 | . | -11 | . | 82 | 93* | 63*
C=CC[C@@H](CC(=O)N(CCO)Cc1ccccc1)C(=O)NC[C@H](OC(=O)[C@@H](CC=C)Cc1ccc(F)cc1)c1ccccc1 | 9 | -12 | 14 | 18 | 52* | 42
Cc1c(CCC(=O)N[C@@H](CCCNC(N)=O)C(=O)O)c(=O)oc2cc3oc4c(c3cc12)CCCC4 | 23 | 67* | 8 | 23 | 47 | 20
Cc1ccc(/C=C/C(=O)Nc2ccc([N+](=O)[O-])cc2)o1 | -50 | -316 | -19 | 31 | 3 | 10
O=c1[nH]c2cc(Cl)c(Br)cc2o1 | -4 | 2 | 68* | -2 | -18 | 8
Cc1ccc(-n2nnc(-c3nccn3C)n2)cc1 | 4 | -26 | 16 | -10 | 76* | 31
CSCCC(NC(=O)c1cccc(C)c1)C(=O)Nc1sccc1C(N)=O (centres undefined) | 7 | 2 | -5 | -8 | 6 | -32
CCS(=O)(=O)c1nc(S(=O)(=O)c2ccc(C)cc2)c(N2CCN(C)CC2)s1 | 36 | 5 | 2 | -6 | -4 | -11
COc1ccccc1-c1c(C#N)c(N)nc2c1CCc1ccccc1-2 | 48 | -18 | -1 | 1 | 73* | 54*
O=C(CN(Cc1ccco1)C(=O)CNS(=O)(=O)c1ccc(F)cc1)NCc1ccco1 | -3 | 6 | -4 | -18 | 26 | 11
CN(C(=O)COC(=O)c1ccc(Cl)c(S(=O)(=O)NCc2ccccc2)c1)C1CCS(=O)(=O)C1 (centres undefined) | -9 | 1 | -6 | -5 | -13 | -9
O=C(CSc1nnc2ccccn12)NC(=O)Cc1ccccc1 | 1 | 10 | 6 | 7 | 52* | 0
COc1ccc(NS(=O)(=O)c2cc(NC(=O)CCc3ccc(OC)c(OC)c3)ccc2N2CCOCC2)cc1 | 6 | 12 | 1 | -50 | 1 | 5
CC1CCN(S(=O)(=O)c2ccc(NC(=O)CCN3C(=O)C4CC=CCC4C3=O)cc2)CC1 (centres undefined) | . | 8 | 2 | 3 | 7 | 20
CSc1ccccc1C(=O)Nc1nc2ccccc2[nH]1 | -52 | -279 | -16 | -59 | -26 | -50
CN1CCN2c3ccccc3CC(C#N)(C#N)C2C1 (centres undefined) | . | 2 | . | 0 | 0 | 19
CC(C)CC1C(=O)N(Cc2cn(CCC3OCCO3)nn2)CCS(=O)(=O)N1Cc1ccc(-c2ccc(Cl)c(Cl)c2)cc1 (centres undefined) | . | -4 | 7 | 79 | 43 | 29
CN1C2CCC1/C(=C\c1ccc(F)cc1)C(=O)/C2=C/c1ccc(F)cc1 | 26 | 82* | -74 | 23 | 65* | -14
COc1ccc(S(=O)(=O)NCC(c2cccnc2)N2CCN(c3ccccc3)CC2)cc1C (centres undefined) | 6 | -13 | 7 | 10 | 29 | -14
COC(=O)[C@@H]1C[C@]2(OC(=O)c3ccccc3)C=CC(=O)C[C@@H]2N1C(=O)OCc1ccccc1 | ? | 91* | 3 | -16 | 51* | 24
CC(=O)Nc1ccc(S(=O)(=O)N2CCN(c3cc4c(cc3[N+](=O)[O-])n(C)c(=O)n4C)CC2)cc1 | 2 | -14 | 8 | 23 | 1 | 21
COc1cccc(C(=O)NCC(=O)N2CCC3(CC2)NCCc2[nH]cnc23)c1OC | -2 | 3 | 8 | 17 | -2 | 11
Cc1ccc(S(=O)(=O)NC2CCSC2=O)cc1C (centres undefined) | 12 | 15 | 69* | -5 | -6 | -7
SMILES | MITF TRPM1 inh | HIF-2a inh | EBV LMP1 NFkB | Shn3 3UTR inh | TWEAK Fn14 block | TROY signal inh
COc1ccc(-n2c(Cc3cccn3C)nnc2SCC(=O)Nc2ccc(Cl)cc2)cc1 | 2 | 12 | -14 | -1 | 50* | 15
CC1(C)Cc2ccccc2C(Nn2cnnc2)=N1 | 1 | 6 | -5 | 0 | -5 | -21
Cc1ccc(C(C(=O)NCc2ccccc2)N(Cc2cccs2)C(=O)c2ccc3c(c2)OCCO3)cc1 (centres undefined) | 8 | 12 | -3 | 45 | 54* | 15
CCCCNc1ncnc2c1cnn2-c1ccc(Cl)cc1 | -68 | -288 | -37 | -44 | 38 | -36
Cc1ccc(CCNC(=O)c2cc(S(=O)(=O)N3CCCC3)cn2C)cc1 | 13 | 8 | 3 | -25 | -5 | -3
O=Nc1c2ccc[nH]c-2c2ccc([N+](=O)[O-])cc12 | 1 | -39 | -26 | -14 | -10 | -43
CN(CCO)c1cccc2c1S(=O)(=O)N[C@H](Cc1ccccc1)CO2 | . | 16 | . | . | -2 | -18
CCC(C)c1ccccc1N=Cc1ccc2c(c1)OCO2 (centres undefined) | 11 | 15 | 0 | -4 | 18 | -3
CC1CC(C)CN(c2ncnc3c2cnn3Cc2ccc(Cl)cc2)C1 (centres undefined) | 2 | 24 | -4 | -16 | 10 | 20
CCn1c(O)c(N=NC(=O)CNC(=O)c2cccnc2)c2ccccc21 | . | 13 | 1 | 4 | 5 | -18
c1ccc2nc(-c3nc4ccccc4[nH]3)ccc2c1 | 19 | -4 | -2 | 9 | 82* | 49
CC1=NNC(=O)/C1=C\c1cn(-c2ccccc2)nc1-c1ccc(Cl)cc1 | -19 | 87* | -79 | 24 | -80 | 43
CC(C)c1ccc(N=c2c([N+](=O)[O-])nn(-c3ccc4c(c3)OCCO4)n2O)cc1 | -7 | -107 | 3 | -5 | 35 | 18
COc1ccc(C2=NN(C(=O)c3ccc(Cl)c([N+](=O)[O-])c3)C(c3ccccc3)C2)cc1 (centres undefined) | -8 | -10 | 5 | -7 | -16 | -9
O=C(Nc1ccccc1)C(=O)Nc1ccccn1 | 14 | -85 | 32 | -38 | 62* | 46
COc1ccc(C(=O)N2CCOC2CNC(=O)C(=O)NCc2ccccn2)cc1 (centres undefined) | . | 18 | 6 | -21 | 1 | -1
Cc1ccc(-c2ccnc3c(Cl)c(C)nn23)cc1 | 14 | -23 | -8 | 4 | -4 | -17
O=C(C[n+]1cccc(CO)c1)Nc1nc2ccccc2s1 | 3 | 5 | -3 | 21 | -8 | 67*
Cc1ccc(S(=O)(=O)/N=C2\C=C(NS(=O)(=O)c3ccccc3)C(=O)c3ccccc32)cc1 | 29 | -49 | -15 | 7 | 6 | -27
CC(=NNc1nc2ccccc2o1)c1cc2ccccc2cn1 | 58 | -57 | 57* | 80 | 34 | -19
COc1ccc(-n2c(C)cc(/C=C3\C(=O)NN(c4ccccc4)C3=O)c2C)cc1 | -56 | -165 | -11 | 16 | 2 | -76
Cc1cc(C(=O)COc2cccnc2[N+](=O)[O-])c(C)n1-c1ccccc1 | 68* | 74* | ? | 90* | 90* | -13
